“And” between values parts separate entries of the source, which are not always exact repeats. Equal values may be shown once. Records with an inconclusive call do not appear. Where a call stands in place of a potency, no number is given. Some compounds were tested as several samples or in several runs, with calls that do not always agree. The source made the active and inactive calls. Unless noted, calls come from the whole dose curve.
Legend:
[1] = molecular target: Androgen receptor (Homo sapiens) (UniProt P10275); assay: qHTS assay to identify small molecule agonists of the androgen receptor (AR) signaling pathway in the presence of an antagonist (AID 1259381); note: nearly all actives have a fitted effect of over 15% in size
How it was run: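 Luciferase read-out (ONE-Glo, 30min room temperature) in MDA-kb2 MMTV-reporter cells; agonist mode run in presence of AR antagonist nilutamide, 3.0uM final. Compounds tested as 15-point series, 16hr exposure at 37C, 0% CO2.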

[2] = qHTS assay to identify small molecule antagonists of the estrogen receptor beta (ER-beta) signaling pathway - cell viability counter screen (AID 1259382; active = well fitted curve in the direction sought with a large enough effect in the repeat runs; an effect the other way counts as inactive or inconclusive; note: nearly all actives have a fitted effect of over 55% in size; note: potency is the fitted concentration of half-maximal effect)
How it was run: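 Luminescent ATP read-out (CellTiter-Glo, 30 min, RT) taken in the same wells as the bla reporter assay. HEK293T ER-beta-UAS-bla cells in 2% charcoal-stripped FBS were exposed to compounds with 1nM E2 for 16 hr at 37C.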

[3] = qHTS assay to identify small molecule agonists or antagonists of the thyroid stimulating hormone receptor (TSHR) signaling pathway - wild type cell line counter screen (AID 1259384)
How it was run: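 Wild-type Hek293 cells, 800/well, 18 h at 37C, then compound with Ro20-1724 for 30 min RT. cAMP by HTRF (cAMP-d2/anti-cAMP cryptate), 1 h RT, fluorescence read. 15 concentrations, triplicates.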

[4] = qHTS assay to identify small molecule agonists of the estrogen receptor alpha (ER-alpha) signaling pathway in the presence of an antagonist - cell viability counter screen (AID 1259386; active = well fitted curve in the direction sought with a large enough effect in the repeat runs; an effect the other way counts as inactive or inconclusive;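 note: cells exposed to compounds for 22 h at 37 °C before the viability read; nearly all actives have a fitted effect of over 30% in size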; note: potency is the fitted concentration of half-maximal effect)
How it was run: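 Read-out: CellTiter-Fluor fluorescence after 1hr reagent incubation, measured in the same wells as the luciferase readout. VM7Luc4E2 cells were exposed to 15 compound concentrations with 10.0nM ICI-182,780 for 22hr at 37C.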

[5] = qHTS assay to identify small molecule agonists of the estrogen receptor beta (ER-beta) signaling pathway - cell viability counter screen (AID 1259380; active = well fitted curve in the direction sought with a large enough effect in the repeat runs; an effect the other way counts as inactive or inconclusive; note: nearly all actives have a fitted effect of over 30% in size; note: potency is the fitted concentration of half-maximal effect)
How it was run: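 Luminescence read-out (CellTiter-Glo, 30 min, room temp) taken in the same wells as the beta-lactamase reporter assay; ER-beta-UAS-bla HEK293T cells exposed to DMSO-dissolved compounds for 16 hr at 37C in 2% charcoal-stripped FBS medium.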

[6] = molecular target: Estrogen receptor (Homo sapiens) (UniProt P03372); assay: qHTS assay to identify small molecule agonists of the estrogen receptor alpha (ER-alpha) signaling pathway in the presence of an antagonist (AID 1259383); note: nearly all actives have a fitted effect of over 15% in size; note: potency is the fitted concentration of half-maximal effect; for activation: top concentration of the series differs between compounds
How it was run: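 Luciferase luminescence (ONE-Glo, 30min at room temperature) measured in VM7Luc4E2 cells after 22hr compound exposure at 15 concentrations, with 10.0nM ICI-182,780 final present; cells express endogenous ER-alpha and carry four EREs upstream of luciferase.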

[7] = molecular target: Thyrotropin receptor (Homo sapiens) (UniProt P16473); assay: qHTS assay to identify small molecule antagonists of the thyroid stimulating hormone receptor (TSHR) signaling pathway (AID 1259385); note: nearly all actives have a fitted effect of over 20% in size; note: potency is the fitted concentration of half-maximal effect
How it was run: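 TSHR-HEK293 cells (800/well) plated 18 h, then compounds with Ro20-1724 and TSH at 1.5 ng/mL final, 30 min at room temperature. cAMP quantified by HTRF (cAMP-d2/anti-cAMP-cryptate, 1 h); 15 concentrations in triplicate.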

Chain of Androgen receptor (Homo sapiens) (P10275 whole entry, looked up): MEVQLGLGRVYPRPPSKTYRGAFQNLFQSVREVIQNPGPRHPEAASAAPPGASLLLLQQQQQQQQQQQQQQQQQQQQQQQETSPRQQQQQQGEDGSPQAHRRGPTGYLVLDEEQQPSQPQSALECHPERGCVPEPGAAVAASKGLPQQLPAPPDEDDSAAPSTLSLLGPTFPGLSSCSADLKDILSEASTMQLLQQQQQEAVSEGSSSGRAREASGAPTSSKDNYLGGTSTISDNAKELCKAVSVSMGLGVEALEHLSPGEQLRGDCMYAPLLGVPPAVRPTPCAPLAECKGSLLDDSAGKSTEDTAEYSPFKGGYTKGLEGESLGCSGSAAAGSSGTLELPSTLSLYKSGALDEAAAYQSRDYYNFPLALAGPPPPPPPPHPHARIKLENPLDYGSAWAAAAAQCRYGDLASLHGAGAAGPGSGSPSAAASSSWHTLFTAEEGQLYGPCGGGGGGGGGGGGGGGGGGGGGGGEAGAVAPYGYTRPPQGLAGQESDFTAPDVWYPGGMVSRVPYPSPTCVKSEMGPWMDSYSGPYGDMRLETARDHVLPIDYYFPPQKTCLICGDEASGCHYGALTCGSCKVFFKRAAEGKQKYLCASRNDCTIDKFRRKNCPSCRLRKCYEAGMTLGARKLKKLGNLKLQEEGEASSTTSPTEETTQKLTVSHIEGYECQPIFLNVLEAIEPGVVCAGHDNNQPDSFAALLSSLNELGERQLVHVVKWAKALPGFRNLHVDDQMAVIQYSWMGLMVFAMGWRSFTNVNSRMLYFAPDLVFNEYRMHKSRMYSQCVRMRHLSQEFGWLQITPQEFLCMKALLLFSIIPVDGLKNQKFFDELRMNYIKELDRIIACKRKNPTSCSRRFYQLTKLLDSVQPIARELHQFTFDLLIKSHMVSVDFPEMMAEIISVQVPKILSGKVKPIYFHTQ
Chain of Thyrotropin receptor (Homo sapiens) (P16473 whole entry, looked up): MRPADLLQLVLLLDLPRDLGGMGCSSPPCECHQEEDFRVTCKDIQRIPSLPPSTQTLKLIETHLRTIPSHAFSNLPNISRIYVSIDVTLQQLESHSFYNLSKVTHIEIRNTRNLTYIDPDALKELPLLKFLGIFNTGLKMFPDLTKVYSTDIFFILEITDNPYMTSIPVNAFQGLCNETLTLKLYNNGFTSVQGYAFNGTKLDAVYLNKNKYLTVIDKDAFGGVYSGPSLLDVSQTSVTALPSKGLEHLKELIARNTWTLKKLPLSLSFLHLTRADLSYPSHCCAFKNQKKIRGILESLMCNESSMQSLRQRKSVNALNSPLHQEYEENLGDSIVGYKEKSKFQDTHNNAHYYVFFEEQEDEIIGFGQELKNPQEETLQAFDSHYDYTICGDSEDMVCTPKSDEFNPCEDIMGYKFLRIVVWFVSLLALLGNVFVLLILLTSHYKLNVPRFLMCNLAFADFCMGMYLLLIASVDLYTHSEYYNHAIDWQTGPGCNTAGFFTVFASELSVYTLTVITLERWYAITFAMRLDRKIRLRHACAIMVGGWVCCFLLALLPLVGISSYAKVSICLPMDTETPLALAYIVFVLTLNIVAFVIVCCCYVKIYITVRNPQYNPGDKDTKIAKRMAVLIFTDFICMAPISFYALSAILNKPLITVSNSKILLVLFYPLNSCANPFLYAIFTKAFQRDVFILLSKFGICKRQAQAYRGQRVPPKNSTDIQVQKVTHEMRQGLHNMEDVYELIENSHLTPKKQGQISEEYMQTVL
Chain of Estrogen receptor (Homo sapiens) (P03372 whole entry, looked up): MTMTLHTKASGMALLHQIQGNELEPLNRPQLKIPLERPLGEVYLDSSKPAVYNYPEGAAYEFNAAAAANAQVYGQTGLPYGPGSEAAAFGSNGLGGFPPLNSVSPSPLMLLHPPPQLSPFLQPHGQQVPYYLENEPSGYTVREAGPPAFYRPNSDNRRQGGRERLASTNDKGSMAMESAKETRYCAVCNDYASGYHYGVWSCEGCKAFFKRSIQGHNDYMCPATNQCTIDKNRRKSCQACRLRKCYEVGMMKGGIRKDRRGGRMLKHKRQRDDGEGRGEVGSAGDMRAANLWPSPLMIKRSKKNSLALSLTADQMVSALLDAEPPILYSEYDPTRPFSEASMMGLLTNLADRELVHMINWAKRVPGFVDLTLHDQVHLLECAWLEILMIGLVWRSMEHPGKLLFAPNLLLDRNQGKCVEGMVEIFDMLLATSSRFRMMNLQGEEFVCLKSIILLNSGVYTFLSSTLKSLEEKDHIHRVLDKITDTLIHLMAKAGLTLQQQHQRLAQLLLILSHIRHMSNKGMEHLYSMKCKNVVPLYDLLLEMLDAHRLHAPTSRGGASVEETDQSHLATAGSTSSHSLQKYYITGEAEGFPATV

Q: For `CCc1cc(Cc2cc(CC)cc(C(C)(C)C)c2O)c(O)c(C(C)(C)C)c1`, which Potency [1] is on record?
A: inactive

Q: What about the Potency [2] of the same molecule?
A: 24.3 µM (active)

Q: And the outcome [3]?
A: inactive

Q: What about the Potency [4] of the same molecule?
A: 48.6 µM (active)

Q: For `Nc1c2ccccc2nc2ccccc12`, which Potency [5] is on record?
A: 2.14 µM (active) and 3.35 µM (active)

Q: And the Potency [6]?
A: inactive

Q: What about the Potency [7] of the same molecule?
A: inactive

Q: With `CCCCCCCCCCCC[N+](C)(C)CCCCCCCCCCCC` as the molecule, how does the Potency [5] read?
A: 21.7 µM (active)

Q: What about the Potency [2] of the same molecule?
A: 21.7 µM (active)

Q: And the Potency [6]?
A: inactive

Q: What about the outcome [3] of the same molecule?
A: inactive

Q: What about the Potency [7] of the same molecule?
A: inactive

Q: And the Potency [4]?
A: 68.6 µM (active)

Q: For `Cc1cccc2c1cc1ccc3cccc4ccc2c1c34`, which Potency [5] is on record?
A: inactive

Q: What about the Potency [6] of the same molecule?
A: inactive

Q: For `CC(C)n1nc(-c2cc3cc(O)ccc3[nH]2)c2c(N)ncnc21`, which Potency [5] is on record?
A: 0.211 µM (active)

Q: And the outcome [3]?
A: inactive

Q: What about the Potency [7] of the same molecule?
A: inactive

Q: Which results are given for `CC(C)(C)CC(C)(C)c1ccc(O)c(Cc2ccc(Cl)cc2Cl)c1`?
A: Potency [1]: inactive; outcome [3]: inactive

Q: Which Potency [2] does the source give for `Nc1ccccc1O` here?
A: inactive

Q: And the Potency [6]?
A: inactive

Q: What about the outcome [3] of the same molecule?
A: inactive

Q: What about the Potency [7] of the same molecule?
A: inactive

Q: And the Potency [4]?
A: 67.7 µM (active)

Q: Which results are given for `O=C(Nc1ccc(Oc2ccc(Cl)cc2)c(Cl)c1)c1cc(I)cc(I)c1O`?
A: Potency [5]: 11.9 µM (active); outcome [3]: inactive; Potency [7]: inactive

Q: For `CCC(Cl)C(Cl)C(Cl)CC(Cl)C(Cl)C(C)Cl` (configuration not stated), which Potency [2] is on record?
A: inactive

Q: What about the outcome [3] of the same molecule?
A: inactive

Q: What about the Potency [4] of the same molecule?
A: inactive

Q: With `Cc1cc(C2CCCCC2)n(O)c(=O)c1` as the molecule, how does the Potency [6] read?
A: inactive

Q: What about the outcome [3] of the same molecule?
A: inactive

Q: And the Potency [7]?
A: inactive

Q: Which results are given for `Oc1cccc2cc3cccc(O)c3c(O)c12`?
A: Potency [5]: inactive; Potency [2]: inactive; outcome [3]: inactive; Potency [7]: inactive; Potency [4]: inactive

Q: For `[O-][n+]1ccccc1SSc1cccc[n+]1[O-]`, which activation [1] is on record?
A: -7.58% [at 19 µM] (inactive)

Q: What about the Potency [2] of the same molecule?
A: 0.13 µM (active)

Q: And the activation [6]?
A: 3.22% [at 19 µM] (inactive)

Q: What about the cAMP activity change [3] of the same molecule?
A: 5.78% [at 18.9 µM] (inactive)

Q: What about the Potency [4] of the same molecule?
A: 8.2 µM (active)

Q: For `Cc1ccc(O)c2ncccc12`, which Potency [1] is on record?
A: inactive

Q: What about the outcome [3] of the same molecule?
A: inactive

Q: And the Potency [7]?
A: inactive

Q: And the Potency [4]?
A: inactive

Q: With `CCCCCCCCCCCCCCCC[N+](C)(C)CCN(Cc1ccc(OC)cc1)c1ncccn1` as the molecule, how does the Potency [5] read?
A: 11.9 µM (active)

Q: And the Potency [2]?
A: 13.3 µM (active)

Q: And the Potency [6]?
A: inactive

Q: What about the outcome [3] of the same molecule?
A: inactive

Q: What about the Potency [4] of the same molecule?
A: inactive

Q: For `CCCCCCCCCCCCc1ccc(O)cc1`, which Potency [5] is on record?
A: 43.3 µM (active)

Q: And the Potency [2]?
A: 48.6 µM (active)

Q: And the Potency [6]?
A: 10.9 µM (active)

Q: And the outcome [3]?
A: inactive

Q: What about the Potency [4] of the same molecule?
A: 68.6 µM (active)

Q: With `O=C1CCCc2c1cc1ccc3cccc4ccc2c1c34` as the molecule, how does the Potency [1] read?
A: inactive

Q: What about the Potency [2] of the same molecule?
A: inactive

Q: And the Potency [6]?
A: inactive

Q: What about the outcome [3] of the same molecule?
A: inactive

Q: With `S=c1[nH]c2ccccc2s1` as the molecule, how does the Potency [4] read?
A: inactive

Q: Which results are given for `COC(=O)C1=C(C)NC(C)=C(C(=O)OCC(C)C)C1c1ccccc1[N+](=O)[O-]` (configuration not stated)?
A: Potency [2]: inactive; outcome [3]: inactive; Potency [4]: 54.5 µM (active) and inactive

Q: What does the source list for `Cc1oc(-c2ccccc2)nc1CCC(=O)c1ccc(CC2SC(=O)NC2=O)cc1` (configuration not stated)?
A: Potency [5]: 6.68 µM (active); outcome [3]: inactive; Potency [7]: inactive

Q: What does the source list for `OCc1c[nH]c2ccccc12`?
A: Potency [1]: inactive; Potency [6]: inactive; outcome [3]: inactive; Potency [4]: inactive

Q: What does the source list for `CCCCN1C(=O)[C@@H]([C@H](O)C2CCCCC2)NC(=O)C12CCN(Cc1ccc(Oc3ccc(C(=O)O)cc3)cc1)CC2`?
A: Potency [6]: inactive; outcome [3]: inactive; Potency [7]: inactive; Potency [4]: inactive

Q: Which results are given for `CCC1=C[C@@H]2CN(C1)Cc1c([nH]c3ccccc13)[C@@](C(=O)OC)(c1cc3c(cc1OC)N(C)[C@H]1[C@@](O)(C(=O)OC)[C@H](OC(C)=O)[C@]4(CC)C=CCN5CC[C@]31[C@@H]54)C2`?
A: Potency [2]: inactive; Potency [6]: inactive

Q: For `N=C1N=C(N)c2ccccc21`, which Potency [2] is on record?
A: inactive

Q: What about the Potency [6] of the same molecule?
A: inactive

Q: Which results are given for `COc1ccc(-c2ccc3cc(C(=O)O)ccc3c2)cc1C12CC3CC(CC(C3)C1)C2`?
A: Potency [2]: inactive; Potency [6]: inactive; outcome [3]: inactive; Potency [4]: inactive

Q: For `CC[C@@]1(O)C(=O)OCc2c1cc1n(c2=O)Cc2c-1nc1ccccc1c2/C=N/OC(C)(C)C`, which Potency [1] is on record?
A: inactive

Q: What about the Potency [2] of the same molecule?
A: inactive

Q: And the Potency [6]?
A: inactive

Q: What about the outcome [3] of the same molecule?
A: inactive

Q: And the Potency [7]?
A: 11.9 µM (active)

Q: Which results are given for `COc1ccc(C(=O)/C(Br)=C\C(=O)O)cc1`?
A: Potency [1]: inactive; Potency [2]: inactive; Potency [6]: inactive; outcome [3]: inactive

Q: Which results are given for `CC[C@@]1(O)C(=O)OCc2c1cc1n(c2=O)Cc2cc3c(CN(C)C)c(O)ccc3nc2-1`?
A: Potency [2]: inactive; Potency [6]: inactive; outcome [3]: inactive; Potency [7]: inactive

Q: For `OCCN(CCO)c1nc(N2CCCCC2)c2nc(N(CCO)CCO)nc(N3CCCCC3)c2n1`, which Potency [1] is on record?
A: inactive

Q: And the Potency [2]?
A: inactive

Q: And the Potency [6]?
A: inactive

Q: With `OC1(c2ccc(Cl)c(C(F)(F)F)c2)CCN(CCCC(c2ccc(F)cc2)c2ccc(F)cc2)CC1` as the molecule, how does the Potency [5] read?
A: 10.6 µM (active)

Q: And the Potency [2]?
A: 10.6 µM (active)

Q: What about the outcome [3] of the same molecule?
A: inactive

Q: What about the Potency [7] of the same molecule?
A: inactive

Q: And the Potency [4]?
A: 33.5 µM (active)

Q: Which outcome [3] does the source give for `Cc1cc(=O)oc2cc(N(C)C)ccc12` here?
A: inactive

Q: And the Potency [7]?
A: inactive

Q: Which Potency [1] does the source give for `CCCCCCCCS(=O)C(C)Cc1ccc2c(c1)OCO2` (configuration not stated) here?
A: inactive

Q: And the Potency [2]?
A: inactive

Q: What about the outcome [3] of the same molecule?
A: inactive

Q: And the Potency [4]?
A: inactive

Q: Which Potency [5] does the source give for `O=C(O)c1cc(O)c2c(c1)C(=O)c1cccc(O)c1C2=O` here?
A: inactive

Q: And the Potency [2]?
A: inactive

Q: And the outcome [3]?
A: inactive

Q: And the Potency [7]?
A: inactive

Q: With `CCN1/C(=C/C=C/c2sc3ccccc3[n+]2CC)Sc2ccccc21` as the molecule, how does the activation [6] read?
A: -11.7% [at 19 µM] (inactive)

Q: What about the cAMP activity change [3] of the same molecule?
A: -0.304% [at 18.9 µM] (inactive)

Q: And the Potency [4]?
A: 6.51 µM (active)

Q: With `CCCCCCCCCCC=O` as the molecule, how does the Potency [1] read?
A: inactive

Q: What about the Potency [2] of the same molecule?
A: inactive

Q: What about the outcome [3] of the same molecule?
A: inactive

Q: And the Potency [4]?
A: inactive

Q: Which Potency [5] does the source give for `O=c1cc(-c2ccc(O)cc2)oc2cc(O)cc(O)c12` here?
A: inactive

Q: And the Potency [2]?
A: inactive

Q: What about the outcome [3] of the same molecule?
A: inactive

Q: And the Potency [7]?
A: inactive

Reference: PubChem BioAssay (Tox21)
